We go through 37 molecules from ChEMBL document CHEMBL4513216, “Probing the Open Global Health Chemical Diversity Library for Multistage-Active Starting Points for Next-Generation Antimalarials” (ACS Infect Dis, 2020).

In all, about 69,000 compounds went through this assay and about 8,600 (12%) showed an effect of 50% or more. This excerpt belongs to a sample that is enriched for strong results.

In the assay the test system is Plasmodium berghei. In words: Screen against P. berghei liver stage (PbLuc), transformed with Luciferase, at 10uM. It counts as functional, HepG2. To be noted: tested at 10 uM.
On to `N#Cc1cnc2ccccc2c1N1CCC(C(=O)O)CC1`, for which the INHIBITION is 35.7%.
With `CC(C)c1cc(C(=O)N2CCOC3(CCCC3)C2)no1`, the INHIBITION was 50.4%.
For `CN1CCN(c2ncnc3c2CCN(c2ncc(F)cn2)CC3)CC1`, the INHIBITION stood at 24.9%.
The result for `Cn1nc(C(=O)N2CCOCC2)cc1C(=O)Nc1cc(Cl)cc(Cl)c1` reads 45.9%; that for `COc1ncc(CN2CCC3(CCCN(CC4CCC4)C3)C2)cn1` (configuration not stated), 17.8%.
On to `CCOC1CCN(C(=O)NCc2cccc(-n3cccn3)c2)CC1`, for which the INHIBITION is 1.98%.
For `CCc1cc2cc(OC)c(OC)cc2nc1SCCN1CCCCC1`, the INHIBITION is on record as 43.4%.
The result for `CN(CCC(=O)N1CCc2sccc2C1)Cc1cc(Br)cs1` reads 19.2%; that for `CC(=O)c1ccc(OCC(=O)NS(=O)(=O)c2ccc(Cl)s2)cc1`, 36.8%.
For the molecule `CC(C)C(C)NC(=O)Nc1ccc(F)c(C(N)=O)c1` (configuration not stated), the INHIBITION was 1.75%.
With `Cc1n[nH]c(C2CN(C(=O)c3cc(C4CC4)on3)CCO2)n1` (configuration not stated), the INHIBITION was 49.2%.
As to `O=C(NC1CCCC1)N1CC[C@H]2[C@H]1CCN2c1nncs1`, the INHIBITION is listed as 26%.
The result for `CC(C)c1nnc2n1CCN(Cc1ccc3c(c1)OCCO3)C2` reads -41.4%; that for `COCCN1CCC(CN(CC2CCCO2)C(=O)COC)CC1` (configuration not stated), 26.8%.
On to `COCc1nc(CN2CC(Cc3ccccc3)CC2=O)no1` (configuration not stated), for which the INHIBITION is reported as -37.2%.
With `N#Cc1ccccc1CN(CCO)Cc1ccsc1` the figure was 36.4%; with `CC1COCCN1Cc1nc(-c2ccc(F)cc2)no1` (configuration not stated), -0.113%; with `COCc1cnc2n1CCN(C(=O)c1oc3ccccc3c1C)C2C` (configuration not stated), 52.1%.
Take `Cc1ccc2[nH]c(CNC(=O)C3CC4(CCNCC4)CN3C)nc2c1C` (configuration not stated): the INHIBITION stood at 66.3%.
As for `CS(=O)(=O)CCCNC1CCCN(Cc2noc(C3CC3)n2)C1` (configuration not stated), the INHIBITION stood at 19.5%.
Take `O=C(c1ccc(Br)cc1F)N1CCc2ccncc21`: the INHIBITION was determined as -4.91%.
The result for `CCOC(=O)CC(C)NC(=O)c1cn(Cc2ccccc2F)nn1` (configuration not stated) reads -44.2%; that for `CCCc1nc(CN2CCN(Cc3noc(CCC)n3)CC2)no1`, 17.7%.
For the molecule `COc1cc(-c2noc(C(CC(C)C)N3CCCCC3=O)n2)ccn1` (configuration not stated), the INHIBITION stood at 34.1%.
Take `CCCc1n[nH]c(C2CN(Cc3nnc(C4CC4)n3C)CCO2)n1` (configuration not stated): the INHIBITION is 50.1%.
On to `CCN(CC1CCOC1)C(=O)c1cc(F)ccc1N1CCN(C)CC1` (configuration not stated), for which the INHIBITION is 7.27%.
With `c1cncc(-c2nnc([C@H]3CCN(CC4CC4)C3)o2)c1`, the INHIBITION came out at 67.8%.
Turning to `Cn1cc(CN2C[C@H]3CCC[C@@]3(COc3cccnc3)C2)cn1`, the INHIBITION came to 52.1%.
Take `COc1ccc2cc(NC(=O)CCNc3ncccn3)cnc2c1`: the INHIBITION is 41.5%.
With `Cn1cc(CN2CCOCC3(C2)CN(c2ccccc2)C(=O)CO3)cn1` (configuration not stated) the figure was 17.1%; with `CN(C)C(=O)COC1COC2(CCN(c3cnccn3)CC2)C1` (configuration not stated), 21.6%.
Consider `O=C(NCc1nnc2ccccn12)N1CCOC(c2ccsc2)C1` (configuration not stated), for which the INHIBITION was 32%.
On to `CCc1nc(C)c(C(=O)NCC2COc3cc(OC)ccc3C2)o1` (configuration not stated), for which the INHIBITION is recorded as 53.2%.
With `CS(=O)(=O)CCC(=O)NC1(c2cccc(C(F)(F)F)c2)CCC1`, the INHIBITION was 65.6%.
With `COCCc1noc(CN2CCN(c3ccc(OC)cc3)C(=O)C2C)n1` (configuration not stated) the figure was 3.3%; with `COc1cc(Br)cc(CNC2CCCNC2=O)c1O` (configuration not stated), 60%; with `Cc1ccccc1C1(C(=O)NCCN2CCOCC2)CCOCC1`, -33.5%.
